# The list is not random: actives were taken first. Their share in the collection is about 0.9%.
# SRC3 TRFRET art – counter-screen for PPARgamma SRC-3 recruitment agonists: TR-FRET artefact; TR-FRET ratio at 8 µM; hit rate 0.39% among 99,000; PPARgamma/SRC-3 format; hits give high values
# TR-FRET SRC-2 ct – counter-screen for PPARgamma SRC-2 recruitment agonists: TR-FRET artefact; hits give high values; TR-FRET ratio at 8 µM; hit rate 0.4% among 200,000; AID 1049
# PPARg SRC-1 ag – promotes SRC-1 coactivator recruitment by human PPARgamma. activation, % at 8 µM. hit rate 0.41% among 200,000. AID 631. PPARgamma-SRC-1 coactivator recruitment biochemical assay. P37231; in the data active = activation above about 19%
# Target sequence (P37231 whole entry, looked up): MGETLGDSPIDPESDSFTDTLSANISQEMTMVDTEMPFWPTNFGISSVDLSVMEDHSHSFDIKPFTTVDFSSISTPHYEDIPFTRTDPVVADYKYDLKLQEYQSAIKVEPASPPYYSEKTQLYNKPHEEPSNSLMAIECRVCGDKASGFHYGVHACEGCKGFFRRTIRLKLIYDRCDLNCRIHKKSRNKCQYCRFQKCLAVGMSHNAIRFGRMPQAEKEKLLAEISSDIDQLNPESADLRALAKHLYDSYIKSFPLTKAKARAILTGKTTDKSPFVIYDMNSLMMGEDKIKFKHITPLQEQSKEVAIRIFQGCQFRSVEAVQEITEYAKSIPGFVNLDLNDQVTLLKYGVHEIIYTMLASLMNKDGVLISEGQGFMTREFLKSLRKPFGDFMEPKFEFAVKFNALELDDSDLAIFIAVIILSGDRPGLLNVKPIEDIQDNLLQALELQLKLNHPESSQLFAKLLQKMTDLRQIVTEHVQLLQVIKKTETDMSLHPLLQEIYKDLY
# SRC1 TRFRET art – counter-screen for PPARgamma SRC-1 recruitment agonists: TR-FRET artefact. hit rate 0.34% among 99,000. TR-FRET ratio at 8 µM. TR-FRET detection artefact counter-screen, emission ratio; hits give high values; in the data active = TR-FRET ratio above about 2300
# PPARg SRC-2 ag – PPARgamma-driven SRC-2 recruitment agonism. hit rate 0.34% among 200,000. PPARgamma LBD-SRC-2 recruitment, biochemical. AID 1032. activation, % at 8 µM; in the data active = activation above about 22%
# PPARg SRC-3 ag – promotes SRC-3 coactivator recruitment by human PPARgamma; P37231; biochemical PPARgamma/SRC-3 coactivator recruitment assay; activation, % at 8 µM; hit rate 0.26% among 200,000; AID 731; in the data active = activation above about 23%
# Hits are given with their value; - = inactive; . = no result given. Rule as the data show it, unless noted: active = TR-FRET ratio above about 2000; inactive = the rest.
SMILES,SRC3 TRFRET art,TR-FRET SRC-2 ct,PPARg SRC-1 ag,SRC1 TRFRET art,PPARg SRC-2 ag,PPARg SRC-3 ag
COc1ccc(-c2cc(-c3ccc(Br)cc3)nc3ncnn23)cc1OC,.,2400,-,.,-,-
CCSc1ccccc1C(=O)N1CCN(Cc2ccc3c(c2)OCO3)CC1,.,-,-,.,-,-
Cc1nc(SCC(=O)Nc2ccc3c(c2)OCCO3)c2oc3ccccc3c2n1,.,-,-,.,-,-
COc1ccc(/C(O)=C2\C(=O)C(=O)N(c3cc(C)on3)C2c2cccc(OC)c2OC)cc1C (stereo not drawn),.,2062,-,.,-,-
COc1ccc(C(=O)NNC(=O)CSc2nnc(C)n2CC2CCCO2)cc1 (stereo not drawn),-,-,-,-,-,-
COc1ccc(-c2cc(-c3cccs3)c(C#N)c(SCC(=O)NCc3ccccc3)n2)cc1,.,-,39.4,.,-,-
N#Cc1c(N)nc(SCC(=O)C23CC4CC(CC(C4)C2)C3)c(C#N)c1-c1ccc(Cl)cc1,.,-,99,.,-,-
Cc1sc(NC(=O)Cc2ccc3c(c2)OCO3)nc1-c1ccc2c(c1)CCN2C(=O)c1ccc(F)cc1,2623,-,-,-,-,-
CCCn1c(N)cc(=O)n(C)c1=O,-,-,-,-,-,-
Cc1cccc(NC(=O)c2sc3nc(-c4ccc(F)cc4)cn3c2C)n1,.,-,36,.,-,-
CN(Cc1ccc(OC(F)F)cc1)Cc1nc2c(Br)cc(Br)cc2c(=O)[nH]1,2068,-,-,-,-,-
CCC(=O)NC(=S)Nc1ccc(NC(=S)NC(=O)c2ccccc2)cc1,-,-,24,2679,-,-
COc1ccc2c(Cl)c(C(=O)NN)sc2c1,.,-,-,.,-,-
COc1ccccc1C(=O)Nc1nnc(-c2ccco2)s1,.,-,-,.,-,-
CC(C)NC(=O)COC(=O)c1cccc(NS(=O)(=O)/C=C/c2ccccc2)c1,-,-,-,-,22,-
S=C(c1ccc(-c2cccc(Cl)c2)o1)N1CCCCC1,-,-,-,2350,-,-
COCCn1c(=NC(=O)c2cc(Cl)sc2Cl)sc2cc(S(N)(=O)=O)ccc21,-,-,-,-,-,-
CCn1c(SCC(=O)OC)nnc1-c1ccncc1,.,-,-,.,-,-
COc1cc(NC(=O)COc2ccc(Cl)cc2)ccc1-c1cc2ccccc2oc1=O,-,-,-,-,-,-
CC(=O)c1ccc(-n2c(SCC(=O)c3c[nH]c4ccccc34)nc3ccccc3c2=O)cc1,2096,-,-,-,-,-
COc1ccccc1-n1c(SCC(=O)NC(C)(C)C)nc(O)cc1=O,.,-,-,.,-,-
CCOC(=O)c1sc(=NC(=O)c2cccs2)n(C)c1C,-,-,-,-,-,-
O=[N+]([O-])c1ccccc1-c1ccc(C(=S)N2CCCC2)o1,-,1992,-,-,-,-
COc1ccccc1C(=O)Nc1ccccn1,.,-,-,.,24,-
O=C(c1nc2ccccn2c1CN1CCC(Cc2ccccc2)CC1)N1CCCC1,-,-,-,-,-,-
SMILES,SRC3 TRFRET art,TR-FRET SRC-2 ct,PPARg SRC-1 ag,SRC1 TRFRET art,PPARg SRC-2 ag,PPARg SRC-3 ag
Cc1cccc(NC(=S)Nc2ccc(N3CCOCC3)cc2)c1C,-,1974,-,-,-,-
CC(C)CSC1=NSC2=NC(=O)/C(=C\c3coc4ccccc4c3=O)C(=N)N12,-,-,-,-,-,-
CCN(CC)c1ccc(C=Nc2ccccc2)c(O)c1,.,-,-,.,-,-
C1=C(CCNCC2CCCCC2)CCCC1,.,-,-,.,-,-
Cc1sc(-n2c(C)cc(/C=N/n3cnnc3)c2C)c(C#N)c1C,.,-,-,.,-,29
O=C(Cc1ccccc1[N+](=O)[O-])NCc1ccc2c(c1)OCO2,-,-,-,2325,-,-
O=C(OC1CCCCC1)c1ccc2c(c1)C1C=CCC1C(C(=O)O)N2 (stereo not drawn),-,2020,-,-,-,-
Cc1ccccc1CSCC(=O)NCCSc1ccccn1,-,-,-,-,-,-
O=C(Nc1cc(S(=O)(=O)N2CCOCC2)ccc1N1CCCC1)c1ccc2c(c1)S(=O)(=O)c1ccccc1C2=O,-,1978,-,-,-,-
